The results in this text go back to PubChem BioAssay (NCI).

Among the test systems are HCT-15 colon; SNB-75 CNS; SNB-19 CNS; U251 CNS; PC-3 prostate; SK-MEL-5 melanoma; UACC-62 melanoma; LOX IMVI melanoma; SK-MEL-28 melanoma; SK-MEL-2 melanoma; SN12C renal; UO-31 renal; TK-10 renal; ACHN renal; CAKI-1 renal; A498 renal; CCRF-CEM leukemia; MOLT-4 leukemia; EKVX NSCLC.
Common to all, as to test: NCI-60 one-dose screen, 48 h (100 = growth as untreated, 0 = no growth, -100 = all killed)
Common to all, as to settings: 10 µM unless noted

Where “and” joins values, the source holds several entries; their conditions need not be identical. Identical values can stand only once. About 83,000 compounds went through this panel and 20% of them were active in at least one assay; those are over-represented in the sample as a whole.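 For each line, cells grew in 96-well plates with the test compound present at a single concentration for 48 hours.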 Calls of active or inactive are those of the source. The calls were made as follows: active = growth percent below 10; inactive = the rest.

Regarding `Cc1c(Cl)cccc1NCN1C(=O)c2ccccc2C1=O`, the growth with HCT-15 colon was 98.4% (inactive); in the experiment on SNB-75 CNS, 94.4% (inactive); with SNB-19 CNS, 110% (inactive); in the experiment with U251 CNS, 95.5% (inactive); with PC-3 prostate, 101% (inactive); with SK-MEL-5 melanoma, 99.5% (inactive). The growth is 114% (inactive) with UACC-62 melanoma; 97% (inactive) in the experiment with LOX IMVI melanoma; 112% (inactive) in the experiment on SK-MEL-28 melanoma; 103% (inactive) in the experiment with SK-MEL-2 melanoma; 112% (inactive) in the experiment with SN12C renal; 82.8% (inactive) with UO-31 renal. The growth is 114% (inactive) with TK-10 renal; 105% (inactive) in the experiment on ACHN renal; 94.4% (inactive) with CAKI-1 renal; 101% (inactive) in the experiment on A498 renal; 105% (inactive) in the experiment on CCRF-CEM leukemia; 116% (inactive) in the experiment with MOLT-4 leukemia.

For `COc1cc([C@H]2OC[C@@H]3C(c4cc(OC)c5c(c4)OCO5)OC[C@H]23)cc(OC)c1OC` (stereo partly drawn), in the experiment with UACC-62 melanoma, the growth was 66.5% [100 µM] (inactive) and 25.8% [100 µM] (inactive).

As to `CCCCC1C(=O)N(c2ccc(S(=O)(=O)Nc3ccccn3)cc2)N(c2ccc(O)c(C(=O)O)c2)C1=O` (stereo not drawn), the growth in the experiment on UACC-62 melanoma was 105% [100 µM] (inactive) and 96.1% [100 µM] (inactive).

With `c1ccc2cc(C[n+]3ccn(Cc4ccc5ccccc5n4)c3)ccc2c1`, the growth with HCT-15 colon was 96.3% (inactive) and 101% (inactive); with SNB-75 CNS it was 18.9% (inactive) and 33.2% (inactive); in the experiment with SNB-19 CNS it was 13.3% (inactive) and 19.7% (inactive); in the experiment on U251 CNS, 12.4% (inactive) and 23% (inactive); in the experiment on PC-3 prostate, 4.09% (active) and 14.7% (inactive); in the experiment on SK-MEL-5 melanoma it was -87.6% (active) and -67.9% (active). The growth was -1.09% (active) and 10.6% (inactive) in the experiment with UACC-62 melanoma; -30.6% (active) and 20.1% (inactive) with LOX IMVI melanoma; 8.97% (active) and 41.2% (inactive) in the experiment with SK-MEL-28 melanoma; 15.9% (inactive) and 69% (inactive) in the experiment with EKVX NSCLC; 2.29% (active) and 11.9% (inactive) in the experiment with SN12C renal; 98% (inactive) and 86.4% (inactive) with UO-31 renal. For the same compound, the growth in the experiment on TK-10 renal was -27% (active) and 80.5% (inactive); in the experiment on ACHN renal, 86.3% (inactive) and 102% (inactive); in the experiment with CAKI-1 renal, 96.2% (inactive); with A498 renal it was 49.1% (inactive) and 61.6% (inactive); in the experiment with CCRF-CEM leukemia it was 10.8% (inactive) and 40.5% (inactive); in the experiment with MOLT-4 leukemia, 0.992% (active) and 34% (inactive).

In the case of `COc1ccc2cc1Oc1ccc(cc1)CC1c3cc(OC)c(cc3CCN1C)Oc1c(OC)c(OC)cc3c1C(C2)N(C)CC3` (stereo not drawn), the growth in the experiment on UACC-62 melanoma was -46.8% [75 µM] (active) and -87.8% [75 µM] (active).

With `COc1cc(C(=O)N/N=C/c2ccc(N(C)C)cc2)cc(OC)c1OC`, the growth with HCT-15 colon is 20% (inactive); in the experiment on SNB-75 CNS it was 38.4% (inactive); in the experiment on SNB-19 CNS, 53.3% (inactive); in the experiment with U251 CNS it was 3.96% (active); in the experiment with PC-3 prostate it was 25.4% (inactive); with SK-MEL-5 melanoma it was 7.49% (active). Moreover, the growth in the experiment on UACC-62 melanoma is 43.1% (inactive); in the experiment with LOX IMVI melanoma it was 20.5% (inactive); with SK-MEL-28 melanoma, 53.8% (inactive); in the experiment on EKVX NSCLC, 75.7% (inactive); in the experiment on SN12C renal, 41.3% (inactive); with ACHN renal it was 45.1% (inactive). In addition, the growth in the experiment with CAKI-1 renal is 68.3% (inactive); in the experiment on A498 renal, -3.05% (active); in the experiment on CCRF-CEM leukemia it was 8.58% (active); with MOLT-4 leukemia it was -0.126% (active).

Turning to `CC(C)/C(Cl)=N/OC(=O)Nc1cccc(C(F)(F)F)c1`, the growth in the experiment with UACC-62 melanoma is -93.1% [100 µM] (active) and -100% [100 µM] (active); with TK-10 renal, -100% [100 µM] (active).

Consider `C[C@@H]1C[C@](O)([C@@H](C)Cl)C(=O)O[C@@H]2CCN3CC=C(COC(=O)[C@]1(C)O)[C@H]23`, for which, in the experiment with UACC-62 melanoma, the growth is 77.3% [100 µM] (inactive) and 83.1% [100 µM] (inactive).

In the case of `N#CC1(C#N)N[C@@H](c2ccsc2)[C@H]2C(=O)N(c3ccccc3)C(=O)[C@H]21`, the growth in the experiment on UACC-62 melanoma was 23.2% [100 µM] (inactive) and 0.172% [100 µM] (active).

As to `C=CCn1c2c(c3ccccc3c1=O)C(=O)c1ccccc1-2`, the growth in the experiment with UACC-62 melanoma is 66.9% [100 µM] (inactive) and 11.1% [100 µM] (inactive).

Turning to `CC1CC(C(=O)OC2OC(COC3OC(CO)C(OC4OC(C)C(O)C(O)C4O)C(O)C3O)C(O)C(O)C2O)C2CCC3(C)C(=CCC4(C)C3CCC3C(C)(CO)C(O)C(O)CC34C)C2C1C` (stereo not drawn), the growth in the experiment on UACC-62 melanoma was -93.3% [100 µM] (active) and -100% [100 µM] (active).

As to `O=[N+]([O-])c1ccc(-n2[nH]nnc2=S)cc1`, the growth in the experiment on HCT-15 colon is 97.5% (inactive); with SNB-75 CNS, 89.1% (inactive); in the experiment with SNB-19 CNS, 98.1% (inactive); in the experiment on U251 CNS it was 108% (inactive); in the experiment on PC-3 prostate, 92% (inactive); in the experiment with SK-MEL-5 melanoma, 122% (inactive). The growth with UACC-62 melanoma is 94.6% (inactive); with SK-MEL-28 melanoma, 106% (inactive); with SK-MEL-2 melanoma it was 109% (inactive); with EKVX NSCLC, 101% (inactive); in the experiment on SN12C renal, 94% (inactive); with UO-31 renal it was 80.5% (inactive). Further, the growth in the experiment on ACHN renal is 102% (inactive); in the experiment on CAKI-1 renal it was 95.6% (inactive); with A498 renal, 95.1% (inactive); with CCRF-CEM leukemia it was 106% (inactive).

Regarding `O=C1c2ccccc2-c2c1c1ccccc1c(=O)n2CCO`, the growth in the experiment on UACC-62 melanoma is -21.8% [100 µM] (active) and -78.7% [100 µM] (active).
